These results are taken from article PMC8384837, “Expanding the binding specificity for RNA recognition by a PUF domain”.

Common to all, as to assay: yeast three-hybrid, YBZ-1, SC-Leu-His + 0.5 mM 3-AT, 4 days
Common to all, as to details: tags: N-Gal4 AD-HA kept; label: inside an RPR1-promoter hybrid RNA with tandem MS2 sites; ssRNA

For test [1], the target named is PUM1 PUF domain R5-GVR (Homo sapiens, UniProt Q14671 828-1176, C1007G;R1008V;Q1011R). Put shortly:
(§1)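 The interaction score is the logarithmic change in variant frequency from input to selection. It uses log2, with a pseudocount of 1 for absent variants, and frequencies came from PCR-amplified, Illumina-sequenced repeat regions. The libraries were Pumilio-1 PUF domains randomized at the three base-contacting residues per repeat, co-expressed with matching RNA elements in strain YBZ-1 (LexA–MS2 coat fusion, HIS3 reporter). Plating lasted four days on SC-Leu (input) or SC-Leu-His + 0.5 mM 3-AT (selection).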

The target of test [2] is PUM1 PUF domain R5-KLH (Homo sapiens, UniProt Q14671 828-1176, C1007K;R1008L;Q1011H). Put shortly: as §1
Test [3] addresses PUM1 PUF domain R5-KFV (Homo sapiens, UniProt Q14671 828-1176, C1007K;R1008F;Q1011V). Put shortly:
as §1

The target of test [4] is PUM1 PUF domain R4-DHR (Homo sapiens, UniProt Q14671 828-1176, N971D;Q975R). Put shortly:
as §1

In test [5] the target is PUM1 PUF domain R4-PFQ (Homo sapiens, UniProt Q14671 828-1176, N971P;H972F). Put shortly:
as §1

In test [6] the target is PUM1 PUF domain R3-WWR (Homo sapiens, UniProt Q14671 828-1176, C935W;R936W;Q939R). Put shortly:
as §1

Test [7] has as its target PUM1 PUF domain R3-DFL (Homo sapiens, UniProt Q14671 828-1176, C935D;R936F;Q939L). Put shortly:
as §1

The target in test [8] is PUM1 PUF domain R3-SEE (Homo sapiens, UniProt Q14671 828-1176, C935S;R936E;Q939E). Put shortly: as §1
Test [9] deals with PUM1 PUF domain R1-KLS (Homo sapiens, UniProt Q14671 828-1176, S863K;R864L;Q867S). Put shortly:
as §1

For test [10], the target named is T1, PUM1 PUF domain R6-CYT (Homo sapiens, UniProt Q14671 828-1176, N1043C;Q1047T).
T1 sequence: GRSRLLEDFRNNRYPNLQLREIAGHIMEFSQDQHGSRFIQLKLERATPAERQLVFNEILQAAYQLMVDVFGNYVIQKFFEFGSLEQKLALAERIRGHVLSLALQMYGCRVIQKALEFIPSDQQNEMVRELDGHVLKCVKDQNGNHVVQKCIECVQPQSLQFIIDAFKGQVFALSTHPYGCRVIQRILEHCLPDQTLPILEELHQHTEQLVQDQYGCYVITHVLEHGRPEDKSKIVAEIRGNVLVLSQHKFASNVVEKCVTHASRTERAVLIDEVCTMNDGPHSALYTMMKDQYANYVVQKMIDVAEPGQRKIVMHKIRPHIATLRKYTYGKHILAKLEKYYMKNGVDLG
Put shortly: as §1

On to “GGCUAGAACUAGUGGAUCCCCCGGCGCCCGGCGGCUCGAGCCCGGGUAAGUGUCAAUAGUCUGCAUGCCGCCGGGCGCCAUGCCUGCAGGUCGACUCUAGAAAACAUG”, for which the binding signal in [1] is 5.93 log2 enrichment (interaction score); in test [2], 2.85 log2 enrichment (interaction score); in test [3], 5.97 log2 enrichment (interaction score).

As for “GGCUAGAACUAGUGGAUCCCCCGGCGCCCGGCGGCUCGAGCCCGGGUAAGUGUUAAUAGUCUGCAUGCCGCCGGGCGCCAUGCCUGCAGGUCGACUCUAGAAAACAUG”, the binding signal is 1.75 log2 enrichment (interaction score) in test [1] and 6.19 log2 enrichment (interaction score) in [3].

Turning to “GGCUAGAACUAGUGGAUCCCCCGGCGCCCGGCGGCUCGAGCCCGGGUAAGUGUAUAUAGUCUGCAUGCCGCCGGGCGCCAUGCCUGCAGGUCGACUCUAGAAAACAUG”, the binding signal in test [4] was 4.76 log2 enrichment (interaction score); in test [5] it was 5.54 log2 enrichment (interaction score).

Take “GGCUAGAACUAGUGGAUCCCCCGGCGCCCGGCGGCUCGAGCCCGGGUAAGUGUAAUUAGUCUGCAUGCCGCCGGGCGCCAUGCCUGCAGGUCGACUCUAGAAAACAUG”: the binding signal in test [6] was 3.35 log2 enrichment (interaction score).

As for “GGCUAGAACUAGUGGAUCCCCCGGCGCCCGGCGGCUCGAGCCCGGGUAAGUGUAAAUAGUCUGCAUGCCGCCGGGCGCCAUGCCUGCAGGUCGACUCUAGAAAACAUG”, the figures for the binding signal in test [7], in [6] and in [3] were 2.6 log2 enrichment (interaction score), 0.59 log2 enrichment (interaction score) and 3.95 log2 enrichment (interaction score), respectively.

Take “GGCUAGAACUAGUGGAUCCCCCGGCGCCCGGCGGCUCGAGCCCGGGUAAGUGUAAGUAGUCUGCAUGCCGCCGGGCGCCAUGCCUGCAGGUCGACUCUAGAAAACAUG”: the binding signal in test [6] is 5.22 log2 enrichment (interaction score); in test [8], 2.43 log2 enrichment (interaction score).

For “GGCUAGAACUAGUGGAUCCCCCGGCGCCCGGCGGCUCGAGCCCGGGUAAGUGUAAAUCGUCUGCAUGCCGCCGGGCGCCAUGCCUGCAGGUCGACUCUAGAAAACAUG”, the binding signal in [9] is 3.97 log2 enrichment (interaction score).

For the sequence “GGCUAGAACUAGUGGAUCCCCCGGCGCCCGGCGGCUCGAGCCCGGGUAAGUGAAAAUAGUCUGCAUGCCGCCGGGCGCCAUGCCUGCAGGUCGACUCUAGAAAACAUG”, the binding signal in test [10] is 3.1 log2 enrichment (interaction score).

For “GGCUAGAACUAGUGGAUCCCCCGGCGCCCGGCGGCUCGAGCCCGGGUAAGUGUACAUAGUCUGCAUGCCGCCGGGCGCCAUGCCUGCAGGUCGACUCUAGAAAACAUG”, in test [4], the binding signal was 6.79 log2 enrichment (interaction score).
